For assay [1], the system named is Plasmodium falciparum Sir2 (PF13_0152, Sir2A). In words: Plasmodium falciparum Sir2A binding compounds – biochemical, small-molecule microarray, 635 nm fluorescence, primary screen (AID 1098).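 Also: score merges spot fluorescence intensity with its signal-to-noise ratio.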 To be noted: fluorescence 635 nm, higher = more signal.
A short description of assay [2]: probe aDKK1 binding to arrayed compounds – biochemical, biotinylated probe, 635/667 nm fluorescence, primary screen (AID 1099).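 Also: score merges 667nm spot fluorescence with signal to noise across triplicate slides.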 To be noted: small-molecule microarray, higher = more signal.
Assay [3] is described as follows: probe aCHRDL2 binding to arrayed compounds – biochemical, biotinylated probe, 635/667 nm fluorescence, primary screen (AID 1100). To be noted: small-molecule microarray, higher = more signal.
A short description of assay [4]: change in splice reporter luminescence, either direction, cell-based, HEK293, spliceosome inhibition project, primary screen (AID 1101).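 Also: HEK293 cells carrying a splicing-competent luciferase reporter gene; test concentration not given here.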 To be noted: HEK293 splicing luciferase reporter, 24 h, higher = more signal, called active from +8 up or from −8 down. (In general: A reporter such as luciferase makes a cellular process visible.)
The target of assay [5] is Fibroblast growth factor 10 (Homo sapiens) (UniProt O15520). In words: compounds binding fibroblast growth factor 10 – biochemical, small-molecule microarray, 635 nm fluorescence, primary screen (AID 1102). As to conditions: FGF10 binding, fluorescence 635 nm, higher = more signal.
Fibroblast growth factor 10 (Homo sapiens), sequence (O15520 whole entry, looked up): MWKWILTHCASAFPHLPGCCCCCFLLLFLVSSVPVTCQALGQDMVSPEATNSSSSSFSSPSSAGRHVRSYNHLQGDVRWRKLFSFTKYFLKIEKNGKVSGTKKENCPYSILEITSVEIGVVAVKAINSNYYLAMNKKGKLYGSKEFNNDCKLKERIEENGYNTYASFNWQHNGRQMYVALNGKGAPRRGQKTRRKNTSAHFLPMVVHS
Assay [6] relates to glycogen synthase kinase-3 (GSK3A per assay name; protocol says GSK3B). In words: compounds binding glycogen synthase kinase-3 – biochemical, small-molecule microarray, 635 nm fluorescence, GSK3A, primary screen (AID 1103). Also: the record names both GSK3A and GSK3B. As to conditions: fluorescence 635 nm, higher = more signal.
The target of assay [7] is Epidermal growth factor receptor (Homo sapiens) (UniProt P00533). In words: compounds binding epidermal growth factor receptor – biochemical, small-molecule microarray, 635 nm fluorescence, primary screen (AID 1104).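 Also: score merges 667 nm emission intensity with spot signal to noise over triplicate slides.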 To be noted: EGFR binding, higher = more signal.
Epidermal growth factor receptor (Homo sapiens), sequence (P00533 whole entry, looked up): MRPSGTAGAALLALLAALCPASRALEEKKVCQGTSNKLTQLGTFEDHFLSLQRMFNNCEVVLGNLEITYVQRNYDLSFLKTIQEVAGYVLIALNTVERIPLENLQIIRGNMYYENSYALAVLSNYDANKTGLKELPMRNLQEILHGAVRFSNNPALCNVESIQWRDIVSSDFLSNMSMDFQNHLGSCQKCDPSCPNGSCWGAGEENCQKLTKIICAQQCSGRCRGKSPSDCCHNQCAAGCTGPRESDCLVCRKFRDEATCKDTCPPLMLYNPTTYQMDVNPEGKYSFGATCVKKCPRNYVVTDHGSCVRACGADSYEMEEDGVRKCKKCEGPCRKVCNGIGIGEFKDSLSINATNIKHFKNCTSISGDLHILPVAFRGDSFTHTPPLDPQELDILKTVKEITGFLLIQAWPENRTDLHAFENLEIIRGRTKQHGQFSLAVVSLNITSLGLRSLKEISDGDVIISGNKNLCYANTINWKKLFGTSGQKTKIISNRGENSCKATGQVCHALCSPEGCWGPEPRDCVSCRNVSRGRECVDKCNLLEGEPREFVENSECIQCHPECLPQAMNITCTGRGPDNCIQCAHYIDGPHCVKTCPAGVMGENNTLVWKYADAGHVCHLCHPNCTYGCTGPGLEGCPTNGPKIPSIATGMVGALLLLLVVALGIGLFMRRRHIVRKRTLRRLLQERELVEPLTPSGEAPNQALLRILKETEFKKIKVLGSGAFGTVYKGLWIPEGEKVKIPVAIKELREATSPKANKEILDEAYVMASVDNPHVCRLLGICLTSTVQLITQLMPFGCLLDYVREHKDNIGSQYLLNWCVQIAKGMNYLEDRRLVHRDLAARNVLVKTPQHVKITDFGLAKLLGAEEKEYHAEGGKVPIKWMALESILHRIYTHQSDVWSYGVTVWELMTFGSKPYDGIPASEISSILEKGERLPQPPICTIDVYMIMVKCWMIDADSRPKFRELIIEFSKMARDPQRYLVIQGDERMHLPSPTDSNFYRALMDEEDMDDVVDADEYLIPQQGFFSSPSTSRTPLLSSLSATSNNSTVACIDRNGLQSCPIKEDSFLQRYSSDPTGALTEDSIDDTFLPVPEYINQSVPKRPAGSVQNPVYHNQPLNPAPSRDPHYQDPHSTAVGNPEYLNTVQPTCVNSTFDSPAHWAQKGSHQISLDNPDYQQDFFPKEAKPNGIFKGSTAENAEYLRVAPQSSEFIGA
Assay [8] deals with Follistatin-related protein 3 (Homo sapiens) (UniProt O95633). In words: compounds binding follistatin-related protein 3 – biochemical, small-molecule microarray, 635 nm fluorescence, primary screen (AID 1105).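 Also: score merges emission near 667 nm and signal to noise per printed spot across three slides.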 As to conditions: FSTL3 binding, higher = more signal.
Follistatin-related protein 3 (Homo sapiens), sequence (O95633 whole entry, looked up): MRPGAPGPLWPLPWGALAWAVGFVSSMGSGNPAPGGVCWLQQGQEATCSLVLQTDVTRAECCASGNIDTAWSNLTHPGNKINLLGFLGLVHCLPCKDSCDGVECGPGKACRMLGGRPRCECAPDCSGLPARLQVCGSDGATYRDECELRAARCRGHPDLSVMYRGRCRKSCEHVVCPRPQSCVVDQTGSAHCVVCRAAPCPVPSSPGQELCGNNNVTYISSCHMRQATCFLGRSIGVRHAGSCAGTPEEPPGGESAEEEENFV
For assay [9], the target named is Dickkopf-related protein 1 (Homo sapiens) (UniProt O94907). In words: small molecules binding DKK1 protein – biochemical, small-molecule microarray, 635 nm fluorescence scan, primary screen (AID 1106).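 Also: score merges emission near 667 nm with signal to noise over three replicate slides.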 To be noted: higher = more signal.
Dickkopf-related protein 1 (Homo sapiens), sequence (O94907 whole entry, looked up): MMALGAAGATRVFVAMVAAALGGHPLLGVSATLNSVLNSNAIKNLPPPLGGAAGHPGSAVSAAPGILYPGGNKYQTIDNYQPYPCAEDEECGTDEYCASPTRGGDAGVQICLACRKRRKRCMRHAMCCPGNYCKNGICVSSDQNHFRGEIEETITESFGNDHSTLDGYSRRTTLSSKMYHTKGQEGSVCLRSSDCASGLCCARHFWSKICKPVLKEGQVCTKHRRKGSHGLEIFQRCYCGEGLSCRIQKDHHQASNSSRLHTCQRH
The subject of assay [10] is Inhibin beta A chain (activin A). In words: small molecules binding activin A – biochemical, small-molecule microarray, 635 nm fluorescence scan, primary screen (AID 1107).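 Also: mouse activin A protein probed at 4.33 µg/mL on printed slides; score merges bound-protein fluorescence near 667 nm with spot signal-to-noise.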 To be noted: INHBA, higher = more signal.
In assay [11] the test system is Human papillomavirus type 1a protein E7 (residues 44-93). In words: small molecules binding HPV E7 44-93 – biochemical, small-molecule microarray, residues 44-93, 635 nm fluorescence, primary screen (AID 1108).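 Also: E7 fragment applied at 1 µg/mL in TBST for 1 h at 4 C; score combines spot fluorescence with its signal to noise ratio.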 To be noted: fluorescence 635 nm, higher = more signal.
The nature of assay [12]: hepatitis C replication reporter changes, two-sided – Huh7 cells, luciferase reporter, HCV replication inhibitor project, primary screen (AID 1109).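 Also: huh7 hepatoma cells harbouring a luciferase neomycin HCV replicon reporter; luciferase luminescence as measure of HCV replicon replication; test concentration not given here.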 To be noted: Huh7 HCV replicon luciferase reporter, 48 h; higher = more signal.
In assay [13] the target is Left-right determination factor 2 (Homo sapiens) (UniProt O00292). In words: small molecules binding LEFTY2 protein – biochemical, small-molecule microarray, 635 nm fluorescence scan, primary screen (AID 1110). To be noted: higher = more signal.
Left-right determination factor 2 (Homo sapiens), sequence (O00292 whole entry, looked up): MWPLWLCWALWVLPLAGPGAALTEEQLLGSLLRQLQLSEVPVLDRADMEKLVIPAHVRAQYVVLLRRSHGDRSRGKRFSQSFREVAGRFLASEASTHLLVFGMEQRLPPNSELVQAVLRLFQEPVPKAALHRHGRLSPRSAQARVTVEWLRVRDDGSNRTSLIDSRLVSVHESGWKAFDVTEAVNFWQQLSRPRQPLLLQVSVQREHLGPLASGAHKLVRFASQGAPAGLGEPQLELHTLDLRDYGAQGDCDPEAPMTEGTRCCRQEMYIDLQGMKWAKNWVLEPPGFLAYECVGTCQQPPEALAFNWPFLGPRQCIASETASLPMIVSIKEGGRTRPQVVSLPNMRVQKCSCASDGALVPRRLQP
Assay [14] deals with Calmodulin-1 (Homo sapiens) (UniProt P0DP23). In words: small molecules binding calmodulin-1 with EGTA – biochemical, small-molecule microarray, Cy5-labelled CALM1, profiling panel (AID 1111).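 Also: labelled calmodulin applied in Tris saline Tween buffer holding calcium plus EGTA and DTT.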 To be noted: Cy5-CALM1 binding fluorescence, higher = more signal.
For assay [15] the target is unchanged. In words: small molecules binding Ca-loaded calmodulin-1 – biochemical, small-molecule microarray, Cy5-labelled CALM1, plus calcium, artefact control for SMM control-protein annotation, profiling panel (AID 1112).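 Also: score merges spot fluorescence with signal to noise from triplicate slides.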 As to conditions: Cy5-CALM1 binding fluorescence, higher = more signal.
A short description of assay [16]: probe aWnt5a binding to arrayed compounds – biochemical, biotinylated probe, 635/667 nm fluorescence, primary screen (AID 1113).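 Also: score merges 667 nm fluorescence intensity with signal-to-noise per printed feature.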 As to conditions: small-molecule microarray, higher = more signal.
Assay [17] is described as follows: probe aShh binding to arrayed compounds – biochemical, biotinylated probe, 635/667 nm fluorescence, primary screen (AID 1114).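 Also: probe is biotin-labelled aShh protein from a stem cell growth factor screen; measures binding of labelled protein to compounds printed on the slide; score merges feature fluorescence at 667 nm with signal-to-noise.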 As to conditions: small-molecule microarray, higher = more signal.
Assay [18] in a line: probe aNog binding to arrayed compounds – biochemical, biotinylated probe, 635/667 nm fluorescence, primary screen (AID 1115).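 Also: probe is biotinylated aNog protein used at 0.15 µg/mL for 1 h at 4 C; z-score combines 667 nm fluorescence of each spot with its signal to noise.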 To be noted: small-molecule microarray, higher = more signal.
Assay [19] addresses Torsin-1A-interacting protein 1 (Homo sapiens) (UniProt Q5JTV8). In words: compound microarray binding of lysate hLAP1 – cell lysate, small-molecule microarray, COS7 lysate, 635/667 nm fluorescence, primary screen (AID 1116). As to conditions: 635 nm fluorescence, higher = more signal.
For assay [20], the target named is Alpha-bungarotoxin (Bungarus multicinctus) (UniProt P60615). In words: compounds binding labelled alpha-BTX control protein – biochemical, small-molecule microarray, Alexa647 label, 635/667 nm fluorescence, artefact control for SMM control protein annotation, profiling panel (AID 1117). As to conditions: alpha-BTX-A647 binding fluorescence, higher = more signal.
Alpha-bungarotoxin (Bungarus multicinctus), sequence (P60615 whole entry, looked up): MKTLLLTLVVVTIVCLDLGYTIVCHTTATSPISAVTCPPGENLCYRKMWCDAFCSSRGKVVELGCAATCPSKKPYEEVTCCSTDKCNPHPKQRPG

Our source for the composite z-score and z-score values is PubChem BioAssay.

The source made the active and inactive calls.

Torsin-1A-interacting protein 1 (Homo sapiens), sequence (Q5JTV8 whole entry, looked up): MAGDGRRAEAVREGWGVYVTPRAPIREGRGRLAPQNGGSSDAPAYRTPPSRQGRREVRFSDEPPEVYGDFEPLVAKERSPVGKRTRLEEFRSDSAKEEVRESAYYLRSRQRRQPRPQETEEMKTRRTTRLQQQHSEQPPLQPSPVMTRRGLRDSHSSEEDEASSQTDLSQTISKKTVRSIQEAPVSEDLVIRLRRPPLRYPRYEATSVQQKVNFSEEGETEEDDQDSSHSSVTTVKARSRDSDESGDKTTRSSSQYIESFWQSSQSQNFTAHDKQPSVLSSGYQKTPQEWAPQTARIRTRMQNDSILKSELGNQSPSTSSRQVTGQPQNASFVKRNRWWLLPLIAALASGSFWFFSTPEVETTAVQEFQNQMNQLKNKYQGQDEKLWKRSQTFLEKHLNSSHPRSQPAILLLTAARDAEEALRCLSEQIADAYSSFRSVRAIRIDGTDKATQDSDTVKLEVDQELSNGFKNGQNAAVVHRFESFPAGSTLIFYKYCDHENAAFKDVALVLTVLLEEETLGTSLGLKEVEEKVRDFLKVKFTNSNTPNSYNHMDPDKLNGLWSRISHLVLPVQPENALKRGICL

For `C=CCOC(=O)[C@H]1[C@@H]2C(=O)O[C@@H](c3ccccc3)[C@@H](c3ccccc3)N2[C@@H](c2ccc(OCCOC(=O)[C@H]3C[C@H]4C(=O)NCC(=O)N4[C@H]3c3ccc(O)cc3)cc2)[C@]12C(=O)Nc1ccccc12`, the composite z-score in assay [1] turned out to be 1.33; in [2], 0.101; in assay [3], 0.116; in assay [5], 1.28; in [6] it was 1.3; in [7] it was 0.756. Besides, the composite z-score is 1.23 in assay [8]; 0.974 in assay [9]; 0.511 in assay [10]; 1.44 in assay [11]; 0.506 in assay [13]; 1.18 in assay [14]. In addition, the composite z-score in assay [15] is -0.237; in assay [16], -0.0758; in assay [17], -0.16; in assay [18], -0.217; in [19], 1.05; in assay [20], 1.77. Moreover, the z-score was 0.417 (inactive) in [4] and -2.07 in assay [12].
For `COc1ccc(CCNC(=O)[C@@H]2c3ccccc3C(=O)N(C(C)C)[C@H]2c2ccc(CO)cc2)cc1`, the composite z-score in [1] is 0.37; in [2], 0.316; in assay [3], 0.684; in assay [5], -1.05; in assay [6], -0.848; in assay [7] it was -0.736. For the same compound, the composite z-score in [8] was -0.715; in assay [9], -0.995; in assay [10], -0.158; in assay [11], -0.943; in [13] it was -1.81; in assay [14], -0.446. Moreover, the composite z-score in [15] was 0.465; in assay [16], -0.172; in [17] it was -0.209; in [18] it was -0.0621; in [19], 0.434; in assay [20] it was 2.66. In addition, the z-score in [4] is 0.109 (inactive); in assay [12], -1.41.
As to `C=CC[C@]1(C(=O)NCCN2CCOCC2)N=C(c2ccc(OCCCO)cc2)O[C@H]1c1ccccc1`, the composite z-score is 1.52 in [1]; -0.0845 in assay [2]; 0.942 in [3]; 0.3 in assay [5]; 0.866 in assay [6]; -0.0911 in assay [7]. Besides, the composite z-score in assay [8] is 0.281; in assay [9], 0.418; in assay [10], 0.772; in [11] it was 1.35; in assay [13], 0.66; in assay [14], 0.0631. The composite z-score in [15] was -0.442; in assay [16], 0.212; in assay [17] it was 0.398; in assay [18], -0.103; in assay [19], 1.24; in [20], 0.429. Further, the values for the z-score in assay [4] and in assay [12] were -0.4 (inactive) and -0.633, respectively.
With `COc1ccc(C(=O)Nc2cccc(CN3C(=O)[C@]4(O[C@H](CC(=O)N(CCO)Cc5ccccc5)[C@@H]([Si](C)(C)c5ccc(OC)cc5)[C@@H]4C)c4ccccc43)c2)cc1`, the composite z-score in assay [1] was 1.12; in [2], -0.275; in [3], 0.123; in assay [5], 1.11; in assay [6] it was -0.117; in [7], 0.666. In addition, the composite z-score in assay [8] was 0.702; in assay [9], 0.649; in assay [10], 0.794; in [11], 0.753; in [13] it was 0.546; in assay [14], -0.0878. Moreover, the composite z-score was -0.342 in assay [15]; 0.093 in assay [16]; -0.0192 in [17]; -0.0315 in [18]; 0.566 in assay [19]; 0.696 in [20]. Further, the z-score in assay [4] is 0.288 (inactive); in assay [12] it was -3.73.
Regarding `CCc1cccc(NC(=O)O[C@H]2[C@H](OC(=O)Nc3ccccc3-c3ccccc3)[C@H](OC(=O)Nc3ccccc3-c3ccccc3)[C@@H](OC)O[C@@H]2CO)c1`, the composite z-score in assay [1] came out at 0.477; in assay [2], 0.632; in assay [3] it was 0.444; in assay [5], 1.45; in [6] it was 1.34; in assay [7], 0.851. Moreover, the composite z-score stood at 1.31 in assay [8]; 0.635 in assay [9]; 0.838 in assay [10]; 1.42 in [11]; 0.588 in assay [13]; 1.44 in [14]. The composite z-score in [15] is -0.301; in assay [16], 0.179; in assay [17], 0.0796; in assay [18] it was -0.318; in assay [19], 1.81; in assay [20] it was 1.29. Moreover, the values for the z-score in assay [4] and in [12] were 1.93 (inactive) and -1.95, respectively.
